# Results from article PMC5540273 (PLoS ONE, 2017).
# Test system: CAMK1D
# Settings: concentration: 1 μM, replicates: in singlicate; n = 1
# 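Further: KINOMEscan kinase panel screen.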
row,SMILES,%Inh
1,O=C(Nc1n[nH]c2nc(-c3ccccc3)c(Br)cc12)C1CC1 [SB-708998],4%
2,COC(=O)c1c(-c2ccccc2)c2cc(Br)ccc2c(=O)n1Cc1ccc(NC(=O)CCC(=O)O)cc1,12%
3,COc1cc2ncn(-c3cc(OCCCc4ccccc4)c(C(N)=O)s3)c2cc1OC [GSK205189],16%
4,Nc1nc(N)c2nc(-c3ccccc3)[nH]c2n1 [SKF-12778],0%
5,COc1ccc(CNC(=O)NC2CCN(c3ccnc(Nc4ccc(F)cc4)n3)C2)cc1 (stereo not drawn) [GSK1379706],4%
6,COc1ccc(Nc2nccc(N3CCC(NS(=O)(=O)c4ccc(NC(C)=O)cc4)C3)n2)cc1 (stereo not drawn) [GSK1379729],19%
7,CCS(=O)c1ccc(-c2coc3ccc(-c4nnc(C)o4)cc23)cc1 (stereo not drawn),23%
8,COc1cc2ncn(-c3cc(OCc4ccncc4)c(C(N)=O)s3)c2cc1OC [GSK336313],25%
9,O=C(Nc1n[nH]c2nc(-c3ccccc3)c(Cl)cc12)C1CC1 [SB-734909],0%
10,Cc1nnc(-c2ccc3ncn(-c4ccc(S(C)=O)cc4)c3c2)o1 (stereo not drawn),0%
11,Nc1n[nH]c2ncc(-c3ccccc3)cc12 [SB-517081],40%
12,COc1cc2ncn(-c3cc(OCc4ccc(S(C)(=O)=O)cc4)c(C(N)=O)s3)c2cc1OC [GW869979],0%
13,Cc1ccc(-c2ccc3c(ccc4sc5c(c43)NC[C@@H](C)N=C5N(C)C)n2)cn1,0%
14,COc1cc(Nc2nccc(N3CCC(NC(=O)C(C)c4ccc(Cl)cc4)C3)n2)cc(OC)c1OC (stereo not drawn) [GSK1379757],9%
15,Cl.NS(=O)(=O)c1cccc(Nc2cc(-c3ccc(F)cc3)n[nH]2)c1 [GW824645],0%
16,CCCNC(=O)Nc1ccc(Oc2ncnc3ccn(C)c23)cc1,0%
17,CCC(=O)c1c(-c2ccccc2)c2cc(Cl)ccc2c(=O)n1Cc1ccc(C(=O)O)cc1,0%
18,O=c1cc(N2CCOCC2)nc2n(Cc3ccc(F)c(Cl)c3)ccn12 [GSK2297099],9%

row,SMILES,%Inh
1,CCC(=O)c1c(-c2ccccc2)c2cc(Cl)ccc2c(=O)n1Cc1cc(S(C)(=O)=O)n(CC(N)=O)n1,21%
2,FC(F)(F)c1ccc(-c2ncn(CCCN3CCOCC3)c2-c2ccncc2)cc1 [SB-217780],23%
3,Cc1nc(N(C)[C@H]2CN(C(=O)CC#N)CC[C@H]2C)c2cc[nH]c2n1,15%
4,Nc1ncnc2c1ncn2-c1cccc2ccccc12 [SKF-97184],10%
5,Cc1nnc(-c2ccc(C)c(-c3ccc(C(=O)O)cc3)c2)o1 [GW608005],4%
6,COc1cccc(C2=C(Nc3cccc(C(=O)O)c3)C(=O)NC2=O)c1 [SB-390770],0%
7,COc1ccc(-c2cc3c(C)nc(N)nc3n([C@H]3CC[C@H](O)CC3)c2=O)cn1,0%
8,Cc1cc(Nc2nc(-c3cccc(C)n3)nc3ccccc23)ccn1 [GW872411],0%
9,COc1cc2nccc(Nc3ccc(OCc4ccc(NC(C)=O)cc4)cc3)c2cc1OC.Cl [GW440135],8%
10,O=C(Nc1n[nH]c2cc(-c3ccccc3F)ccc12)C1CC1 [SB-733371],0%
11,CN(C)c1cc(-c2ccc3c(N)n[nH]c3c2)nc(N)n1 [GSK2219329],9%
12,CCS(=O)(=O)c1ccc(OC)c(Nc2ncc(-c3ccc(F)cc3)o2)c1.Cl [GW591947],3%
13,Nc1nc(-c2ccccc2F)c(-c2ccnc3ccccc23)s1 [GW560459],0%
14,Cc1nn2c(=O)cc(N3CCOCC3)nc2n1Cc1cccc(Cl)c1Cl [GSK2342769],8%
15,Fc1cccc(CSc2nnc(-c3ccc4c(c3)CCO4)o2)c1,0%
16,Cc1cccc(-c2cc(-c3c[nH]nc3-c3ccccn3)ccn2)c1 [GW679395],10%
17,COc1cc2ncn(-c3cc(OCc4ccncc4Br)c(C(N)=O)s3)c2cc1OC [GW854278],0%
18,CC(C)(C)c1ccc(C(=O)Nc2cn3cc(-c4ccccc4)ccc3n2)cc1,0%

# Test system: CAMK1G
# Settings: concentration: 1 μM, replicates: in singlicate; n = 1
row,SMILES,%Inh
1,O=C(Nc1n[nH]c2nc(-c3ccccc3)c(Br)cc12)C1CC1 [SB-708998],0%
2,COC(=O)c1c(-c2ccccc2)c2cc(Br)ccc2c(=O)n1Cc1ccc(NC(=O)CCC(=O)O)cc1,9%
3,COc1cc2ncn(-c3cc(OCCCc4ccccc4)c(C(N)=O)s3)c2cc1OC [GSK205189],24%
4,Nc1nc(N)c2nc(-c3ccccc3)[nH]c2n1 [SKF-12778],0%
5,COc1ccc(CNC(=O)NC2CCN(c3ccnc(Nc4ccc(F)cc4)n3)C2)cc1 (stereo not drawn) [GSK1379706],8%
6,COc1ccc(Nc2nccc(N3CCC(NS(=O)(=O)c4ccc(NC(C)=O)cc4)C3)n2)cc1 (stereo not drawn) [GSK1379729],0%
7,CCS(=O)c1ccc(-c2coc3ccc(-c4nnc(C)o4)cc23)cc1 (stereo not drawn),2%
8,COc1cc2ncn(-c3cc(OCc4ccncc4)c(C(N)=O)s3)c2cc1OC [GSK336313],47%
9,O=C(Nc1n[nH]c2nc(-c3ccccc3)c(Cl)cc12)C1CC1 [SB-734909],0%
10,Cc1nnc(-c2ccc3ncn(-c4ccc(S(C)=O)cc4)c3c2)o1 (stereo not drawn),2%
11,Nc1n[nH]c2ncc(-c3ccccc3)cc12 [SB-517081],17%
12,COc1cc2ncn(-c3cc(OCc4ccc(S(C)(=O)=O)cc4)c(C(N)=O)s3)c2cc1OC [GW869979],0%
13,Cc1ccc(-c2ccc3c(ccc4sc5c(c43)NC[C@@H](C)N=C5N(C)C)n2)cn1,0%
14,COc1cc(Nc2nccc(N3CCC(NC(=O)C(C)c4ccc(Cl)cc4)C3)n2)cc(OC)c1OC (stereo not drawn) [GSK1379757],0%
15,Cl.NS(=O)(=O)c1cccc(Nc2cc(-c3ccc(F)cc3)n[nH]2)c1 [GW824645],0%
16,CCCNC(=O)Nc1ccc(Oc2ncnc3ccn(C)c23)cc1,19%
17,CCC(=O)c1c(-c2ccccc2)c2cc(Cl)ccc2c(=O)n1Cc1ccc(C(=O)O)cc1,0%
18,O=c1cc(N2CCOCC2)nc2n(Cc3ccc(F)c(Cl)c3)ccn12 [GSK2297099],11%

row,SMILES,%Inh
1,CCC(=O)c1c(-c2ccccc2)c2cc(Cl)ccc2c(=O)n1Cc1cc(S(C)(=O)=O)n(CC(N)=O)n1,0%
2,FC(F)(F)c1ccc(-c2ncn(CCCN3CCOCC3)c2-c2ccncc2)cc1 [SB-217780],3%
3,Cc1nc(N(C)[C@H]2CN(C(=O)CC#N)CC[C@H]2C)c2cc[nH]c2n1,1%
4,Nc1ncnc2c1ncn2-c1cccc2ccccc12 [SKF-97184],8%
5,Cc1nnc(-c2ccc(C)c(-c3ccc(C(=O)O)cc3)c2)o1 [GW608005],0%
6,COc1cccc(C2=C(Nc3cccc(C(=O)O)c3)C(=O)NC2=O)c1 [SB-390770],33%
7,COc1ccc(-c2cc3c(C)nc(N)nc3n([C@H]3CC[C@H](O)CC3)c2=O)cn1,0%
8,Cc1cc(Nc2nc(-c3cccc(C)n3)nc3ccccc23)ccn1 [GW872411],0%
9,COc1cc2nccc(Nc3ccc(OCc4ccc(NC(C)=O)cc4)cc3)c2cc1OC.Cl [GW440135],0%
10,O=C(Nc1n[nH]c2cc(-c3ccccc3F)ccc12)C1CC1 [SB-733371],0%
11,CN(C)c1cc(-c2ccc3c(N)n[nH]c3c2)nc(N)n1 [GSK2219329],0%
12,CCS(=O)(=O)c1ccc(OC)c(Nc2ncc(-c3ccc(F)cc3)o2)c1.Cl [GW591947],4%
13,Nc1nc(-c2ccccc2F)c(-c2ccnc3ccccc23)s1 [GW560459],0%
14,Cc1nn2c(=O)cc(N3CCOCC3)nc2n1Cc1cccc(Cl)c1Cl [GSK2342769],8%
15,Fc1cccc(CSc2nnc(-c3ccc4c(c3)CCO4)o2)c1,2%
16,Cc1cccc(-c2cc(-c3c[nH]nc3-c3ccccn3)ccn2)c1 [GW679395],0%
17,COc1cc2ncn(-c3cc(OCc4ccncc4Br)c(C(N)=O)s3)c2cc1OC [GW854278],7%
18,CC(C)(C)c1ccc(C(=O)Nc2cn3cc(-c4ccccc4)ccc3n2)cc1,0%
